Assay results reported in PubChem BioAssay AID1159580 (chemical genetic matrix, 2015).
Values joined by “and” are separate entries in the source; they are usually repeats but may differ in a detail not shown here. Equal values may be shown once. About 2,000 (36%) of roughly 5,500 compounds were called active. Another 18% or so got no clear call; they are omitted. No stated cut-off is given here; in the data, active means normalized growth mostly below about 0.91 (no sharp cut-off); inconclusive means no clear call, values can overlap the other calls; inactive means mostly above about 0.92. The list shows a part of the results.

Experiment: chemical genetic growth profiling, strain panel (AID 1159580);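 further: tested at 20 µM; growth read once vehicle control cultures reached saturation at 30 °C; 1 = growth at the plate median or of vehicle wells; lower values mean less growth of the strain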
Details: growth OD

Measured: normalized growth

CC(C[N+](C)(C)C)OC(N)=O (centres undefined)
inactive: S. cerevisiae deletion strains, locus YJR066W, strain TOR1, hits give low values 0.993 | S. cerevisiae deletion strains, locus YKL009W, strain mrt4, hits give low values 0.934 | S. cerevisiae deletion strains, locus YKL068W, hits give low values 0.991 | S. cerevisiae deletion strains, locus YKL085W, strain MDH1 (second series), hits give low values 0.996 | S. cerevisiae deletion strains, locus YKL085W, strain MDH1, hits give low values 0.996 | S. cerevisiae deletion strains, locus YKL160W, strain elf1, hits give low values 1.01 | S. cerevisiae deletion strains, locus YKL190W, strain CNB1, hits give low values 1 | S. cerevisiae deletion strains, locus YKR001C, strain vps1, hits give low values 0.96 | S. cerevisiae deletion strains, locus YKR026C, strain gcn3, hits give low values 1.02 | S. cerevisiae deletion strains, locus YKR091W, strain srl3, hits give low values 1.02 | S. cerevisiae deletion strains, locus YLL001W, strain dnm1, hits give low values 1.03 | S. cerevisiae deletion strains, locus YLL026W, hits give low values 1.01 | S. cerevisiae deletion strains, locus YLL041C, strain sdh2, hits give low values 1.04 | S. cerevisiae deletion strains, locus YLR027C, strain aat2, hits give low values 1.03 | S. cerevisiae deletion strains, locus YLR039C, strain RIC1, hits give low values 0.952 | S. cerevisiae deletion strains, locus YLR058C, strain SHM2, hits give low values 0.991 | S. cerevisiae deletion strains, locus YLR102C, strain apc9, hits give low values 0.983 | S. cerevisiae deletion strains, locus YLR113W, strain HOG1, hits give low values 0.957 | S. cerevisiae deletion strains, locus YLR221C, strain rsa3, hits give low values 1.04 | S. cerevisiae deletion strains, locus YLR258W, strain gsy2, hits give low values 1.04 | S. cerevisiae deletion strains, locus YLR262C, strain YPT6 (second series), hits give low values 1.02 | S. cerevisiae deletion strains, locus YLR262C, strain YPT6, hits give low values 0.939 | S. cerevisiae deletion strains, locus YLR268W, strain sec22, hits give low values 0.973 | S. cerevisiae deletion strains, locus YLR320W, strain mms22, hits give low values 1.03 | S. cerevisiae deletion strains, locus YLR330W, strain CHS5, hits give low values 0.994 | S. cerevisiae deletion strains, locus YLR342W, strain FKS1 (second series), hits give low values 1.06 | S. cerevisiae deletion strains, locus YLR342W, strain FKS1, hits give low values 1.02 | S. cerevisiae deletion strains, locus YLR357W, strain rsc2, hits give low values 1.02 | S. cerevisiae deletion strains, locus YLR370C, strain arc18, hits give low values 1.03 | S. cerevisiae deletion strains, locus YLR371W, strain rom2, hits give low values 0.976 | S. cerevisiae deletion strains, locus YLR384C, strain iki3, hits give low values 1.03 | S. cerevisiae deletion strains, locus YLR418C, strain cdc73, hits give low values 0.953 | S. cerevisiae deletion strains, locus YML016C, strain PPZ1, hits give low values 0.995 | S. cerevisiae deletion strains, locus YML032C, strain rad52, hits give low values 0.983 | S. cerevisiae deletion strains, locus YML120C, strain ndi1, hits give low values 1.03 | S. cerevisiae deletion strains, locus YML124C, strain tub3, hits give low values 0.986 | S. cerevisiae deletion strains, locus YMR058W, strain fet3, hits give low values 1.03 | S. cerevisiae deletion strains, locus YMR078C, strain ctf18, hits give low values 0.97 | S. cerevisiae deletion strains, locus YMR125W, strain sto1, hits give low values 1.05 | S. cerevisiae deletion strains, locus YMR129W, hits give low values 1.03 | S. cerevisiae deletion strains, locus YMR205C, strain PFK2, hits give low values 0.998 | S. cerevisiae deletion strains, locus YMR223W, strain ubp8, hits give low values 0.987 | S. cerevisiae deletion strains, locus YMR231W, strain pep5, hits give low values 1.02 | S. cerevisiae deletion strains, locus YMR307W, strain GAS1, hits give low values 1.09 | S. cerevisiae deletion strains, locus YNL067W, strain RPL9B, hits give low values 0.98 | S. cerevisiae deletion strains, locus YNL071W, strain lat1, hits give low values 1.01 | S. cerevisiae deletion strains, locus YNL128W, strain TEP1, hits give low values 0.975 and 0.99 | S. cerevisiae deletion strains, locus YNL153C, strain GIM3, hits give low values 0.995 | S. cerevisiae deletion strains, locus YNL175C, strain NOP13, hits give low values 0.997 | S. cerevisiae deletion strains, locus YNL183C, strain NPR1, hits give low values 0.96 | S. cerevisiae deletion strains, locus YNL197C, strain WHI3, hits give low values 1 | S. cerevisiae deletion strains, locus YNL209W, strain ssb2, hits give low values 1.03 | S. cerevisiae deletion strains, locus YNL224C, strain SQS1, hits give low values 0.995 | S. cerevisiae deletion strains, locus YNL233W, strain BNI4, hits give low values 0.999 | S. cerevisiae deletion strains, locus YNL248C, strain rpa49, hits give low values 1.01 | S. cerevisiae deletion strains, locus YNL250W, strain rad50, hits give low values 1 | S. cerevisiae deletion strains, locus YNL271C, strain bni1, hits give low values 0.973 | S. cerevisiae deletion strains, locus YNL298W, strain CLA4, hits give low values 0.976 | S. cerevisiae deletion strains, locus YNL307C, strain MCK1, hits give low values 0.97 | S. cerevisiae deletion strains, locus YNL322C, strain KRE1 (second series), hits give low values 1.01 | S. cerevisiae deletion strains, locus YNL322C, strain KRE1, hits give low values 0.992 | S. cerevisiae deletion strains, locus YNR049C, strain mso1, hits give low values 1.01 | S. cerevisiae deletion strains, locus YNR052C, strain pop2, hits give low values 0.982 | S. cerevisiae deletion strains, locus YOL006C, strain TOP1, hits give low values 1.02 | S. cerevisiae deletion strains, locus YOL012C, strain htz1 0.744 | S. cerevisiae deletion strains, locus YOL147C, strain pex11, hits give low values 0.987 | S. cerevisiae deletion strains, locus YOR001W, strain rrp6, hits give low values 1.03 | S. cerevisiae deletion strains, locus YOR061W, strain CKA2, hits give low values 0.99 | S. cerevisiae deletion strains, locus YOR069W, strain VPS5, hits give low values 0.987 | S. cerevisiae deletion strains, locus YOR070C, strain gyp1, hits give low values 1.03 | S. cerevisiae deletion strains, locus YOR080W, strain dia2, hits give low values 1.04 | S. cerevisiae deletion strains, locus YOR083W, strain WHI5 (second series), hits give low values 0.996 | S. cerevisiae deletion strains, locus YOR083W, strain WHI5, hits give low values 0.976 | S. cerevisiae deletion strains, locus YOR106W, strain vam3, hits give low values 1.05 | S. cerevisiae deletion strains, locus YOR136W, strain idh2, hits give low values 0.968 | S. cerevisiae deletion strains, locus YOR144C, strain elg1, hits give low values 0.985 | S. cerevisiae deletion strains, locus YOR184W, strain ser1, hits give low values 0.976 | S. cerevisiae deletion strains, locus YOR231W, strain MKK1, hits give low values 0.979 | S. cerevisiae deletion strains, locus YOR265W, strain rbl2, hits give low values 1.02 | S. cerevisiae deletion strains, locus YOR270C, strain vph1, hits give low values 1.05 | S. cerevisiae deletion strains, locus YOR290C, strain snf2, hits give low values 1.02 | S. cerevisiae deletion strains, locus YOR316C, strain cot1, hits give low values 0.977 | S. cerevisiae deletion strains, locus YPL051W, strain arl3, hits give low values 1.02 | S. cerevisiae deletion strains, locus YPL055C, strain LGE1, hits give low values 0.998 | S. cerevisiae deletion strains, locus YPL078C, strain atp4, hits give low values 1.02 | S. cerevisiae deletion strains, locus YPL106C, strain sse1, hits give low values 1.06 | S. cerevisiae deletion strains, locus YPL240C, strain hsp82, hits give low values 1.02 | S. cerevisiae deletion strains, locus YPL256C, strain CLN2, hits give low values 0.976 | S. cerevisiae deletion strains, locus YPR119W, strain clb2, hits give low values 0.985 | S. cerevisiae deletion strains, locus YPR141C, strain kar3, hits give low values 0.986 | S. cerevisiae deletion strains, locus YPR163C, strain tif3, hits give low values 0.979 | S. cerevisiae deletion strains, locus YPR167C, strain met16, hits give low values 0.98 | S. cerevisiae deletion strains, strain wtn01, hits give low values 1 | S. cerevisiae strains, strain wild type, hits give low values 0.994
